# Measurements: PubChem BioAssay AID1159580 (chemical genetic matrix, 2015)
# Among all 5,500 compounds or so, about 2,000 (36%) were called active. Another 18% or so got no clear call; they are omitted. The list shows a part of the results. A number with no mark means an inactive call. Cut-off read from the data, not from the text of the source: active = normalized growth mostly below about 0.91 (no sharp cut-off); inconclusive = no clear call, values can overlap the other calls; inactive = mostly above about 0.92.
# Assay: chemical genetic growth profiling, strain panel (AID 1159580);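 note: tested at 20 µM; growth read once vehicle control cultures reached saturation at 30 °C; 1 = growth at the plate median or of vehicle wells; lower values mean less growth of the strain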
# Settings: growth OD
# [1] = S. cerevisiae deletion strains, locus YDR150W, strain NUM1, active compounds read low
# [2] = S. cerevisiae deletion strains, locus YGR078C, strain PAC10, active compounds read low
# [3] = S. cerevisiae deletion strains, locus YGR229C, strain SMI1, active compounds read low
# [4] = S. cerevisiae deletion strains, locus YJR075W, strain HOC1, active compounds read low
# [5] = S. cerevisiae deletion strains, locus YMR263W, strain SAP30, active compounds read low
# [6] = S. cerevisiae deletion strains, locus YMR307W, strain GAS1, active compounds read low
# [7] = S. cerevisiae deletion strains, locus YNL128W, strain TEP1, active compounds read low
# [8] = S. cerevisiae deletion strains, locus YNL322C, strain KRE1, active compounds read low
# [9] = S. cerevisiae deletion strains, locus YPL055C, strain LGE1, active compounds read low
# [10] = S. cerevisiae deletion strains, locus YPL241C, strain CIN2, active compounds read low
# [11] = S. cerevisiae deletion strains, locus YAL040C, strain CLN3, active compounds read low
# [12] = S. cerevisiae deletion strains, locus YCL061C, strain MRC1 (second series), active compounds read low
# [13] = S. cerevisiae deletion strains, locus YDR363W, strain ESC2, active compounds read low
# [14] = S. cerevisiae deletion strains, locus YER002W, strain NOP16, active compounds read low
# [15] = S. cerevisiae deletion strains, locus YNL175C, strain NOP13, active compounds read low
# [16] = S. cerevisiae deletion strains, locus YNL197C, strain WHI3, active compounds read low
# [17] = S. cerevisiae deletion strains, locus YNL224C, strain SQS1, active compounds read low
# [18] = S. cerevisiae deletion strains, locus YOR083W, strain WHI5 (second series), active compounds read low
smiles,measurement,setting,value
CC(=O)OC1CN2CCC1CC2 (stereo not drawn),normalized growth,"S. cerevisiae deletion strains, locus YAL013W, strain DEP1, active compounds read low",0.997
same,normalized growth,"S. cerevisiae deletion strains, locus YBR021W, strain FUR4, active compounds read low",1.01
same,normalized growth,"S. cerevisiae deletion strains, locus YBR229C, strain ROT2, active compounds read low",0.973
same,normalized growth,"S. cerevisiae deletion strains, locus YCL029C, strain bik1, active compounds read low",0.983
same,normalized growth,"S. cerevisiae deletion strains, locus YDL035C, strain GPR1, active compounds read low",1.02
same,normalized growth,"S. cerevisiae deletion strains, locus YDL074C, strain BRE1, active compounds read low",1.03
same,normalized growth,"S. cerevisiae deletion strains, locus YDL101C, strain DUN1, active compounds read low",0.989
same,normalized growth,"S. cerevisiae deletion strains, locus YDL134C, strain PPH21, active compounds read low",0.988
same,normalized growth,"S. cerevisiae deletion strains, locus YDL185W, strain tfp1, active compounds read low",0.965
same,normalized growth,"S. cerevisiae deletion strains, locus YDL192W, strain arf1, active compounds read low",0.985
same,normalized growth,"S. cerevisiae deletion strains, locus YDR101C, strain arx1, active compounds read low",0.987
same,normalized growth,[1],0.982
same,normalized growth,"S. cerevisiae deletion strains, locus YDR162C, strain NBP2, active compounds read low",0.991
same,normalized growth,"S. cerevisiae deletion strains, locus YDR318W, strain mcm21, active compounds read low",1
same,normalized growth,"S. cerevisiae deletion strains, locus YDR388W, active compounds read low",0.991
same,normalized growth,"S. cerevisiae deletion strains, locus YDR502C, strain sam2, active compounds read low",0.993
same,normalized growth,"S. cerevisiae deletion strains, locus YEL061C, strain CIN8, active compounds read low",0.995
same,normalized growth,"S. cerevisiae deletion strains, locus YER110C, active compounds read low",0.959
same,normalized growth,"S. cerevisiae deletion strains, locus YER155C, strain BEM2, active compounds read low",1
same,normalized growth,"S. cerevisiae deletion strains, locus YER167W, strain BCK2, active compounds read low",1
same,normalized growth,"S. cerevisiae deletion strains, locus YGL078C, strain dbp3, active compounds read low",0.993
same,normalized growth,"S. cerevisiae deletion strains, locus YGL086W, strain mad1, active compounds read low",0.994
same,normalized growth,"S. cerevisiae deletion strains, locus YGL248W, strain PDE1, active compounds read low",1.01
same,normalized growth,[2],1.01
same,normalized growth,"S. cerevisiae deletion strains, locus YGR135W, strain pre9, active compounds read low",0.995
same,normalized growth,[3],1.01
same,normalized growth,"S. cerevisiae deletion strains, locus YGR252W, strain gcn5, active compounds read low",1.07
same,normalized growth,"S. cerevisiae deletion strains, locus YHR030C, strain SLT2, active compounds read low",1
same,normalized growth,"S. cerevisiae deletion strains, locus YHR079C, strain IRE1 (second series), active compounds read low",0.982
same,normalized growth,"S. cerevisiae deletion strains, locus YHR094C, strain hxt1, active compounds read low",0.985
same,normalized growth,"S. cerevisiae deletion strains, locus YHR129C, strain ARP1, active compounds read low",1
same,normalized growth,"S. cerevisiae deletion strains, locus YHR200W, strain rpn10, active compounds read low",0.985
same,normalized growth,"S. cerevisiae deletion strains, locus YIL066C, strain RNR3, active compounds read low",0.993
same,normalized growth,"S. cerevisiae deletion strains, locus YIL073C, strain SPO22, active compounds read low",0.97
same,normalized growth,"S. cerevisiae deletion strains, locus YIL125W, strain kgd1, active compounds read low",0.982
same,normalized growth,"S. cerevisiae deletion strains, locus YIR030C, strain dcg1, active compounds read low",0.971
same,normalized growth,"S. cerevisiae deletion strains, locus YJL095W, strain BCK1, active compounds read low",1.04
same,normalized growth,"S. cerevisiae deletion strains, locus YJL134W, strain LCB3, active compounds read low",0.987
same,normalized growth,"S. cerevisiae deletion strains, locus YJL168C, strain set2, active compounds read low",0.994
same,normalized growth,"S. cerevisiae deletion strains, locus YJL187C, strain SWE1 (second series), active compounds read low",1.01
same,normalized growth,"S. cerevisiae deletion strains, locus YJR043C, strain POL32, active compounds read low",1.01
same,normalized growth,[4],1.02
same,normalized growth,"S. cerevisiae deletion strains, locus YKL009W, strain mrt4, active compounds read low",0.963
same,normalized growth,"S. cerevisiae deletion strains, locus YKL068W, active compounds read low",0.982
same,normalized growth,"S. cerevisiae deletion strains, locus YKL085W, strain MDH1 (second series), active compounds read low",0.992
same,normalized growth,"S. cerevisiae deletion strains, locus YKL085W, strain MDH1, active compounds read low",0.992
same,normalized growth,"S. cerevisiae deletion strains, locus YKL190W, strain CNB1, active compounds read low",0.997
same,normalized growth,"S. cerevisiae deletion strains, locus YKR001C, strain vps1, active compounds read low",0.981
same,normalized growth,"S. cerevisiae deletion strains, locus YLR039C, strain RIC1, active compounds read low",1
same,normalized growth,"S. cerevisiae deletion strains, locus YLR058C, strain SHM2, active compounds read low",0.986
same,normalized growth,"S. cerevisiae deletion strains, locus YLR102C, strain apc9, active compounds read low",0.982
same,normalized growth,"S. cerevisiae deletion strains, locus YLR262C, strain YPT6, active compounds read low",0.997
same,normalized growth,"S. cerevisiae deletion strains, locus YLR268W, strain sec22, active compounds read low",1.09
same,normalized growth,"S. cerevisiae deletion strains, locus YLR330W, strain CHS5, active compounds read low",0.991
same,normalized growth,"S. cerevisiae deletion strains, locus YLR342W, strain FKS1 (second series), active compounds read low",1.02
same,normalized growth,"S. cerevisiae deletion strains, locus YLR371W, strain rom2, active compounds read low",0.929
same,normalized growth,"S. cerevisiae deletion strains, locus YLR418C, strain cdc73, active compounds read low",1.05
same,normalized growth,"S. cerevisiae deletion strains, locus YML016C, strain PPZ1, active compounds read low",0.981
same,normalized growth,"S. cerevisiae deletion strains, locus YML032C, strain rad52, active compounds read low",1.01
same,normalized growth,"S. cerevisiae deletion strains, locus YML124C, strain tub3, active compounds read low",0.976
same,normalized growth,"S. cerevisiae deletion strains, locus YMR078C, strain ctf18, active compounds read low",0.972
same,normalized growth,"S. cerevisiae deletion strains, locus YMR223W, strain ubp8, active compounds read low",0.995
same,normalized growth,[5],1.01
same,normalized growth,[6],1.1
same,normalized growth,"S. cerevisiae deletion strains, locus YNL067W, strain RPL9B, active compounds read low",1.04
same,normalized growth,[7],0.997
same,normalized growth,"S. cerevisiae deletion strains, locus YNL153C, strain GIM3, active compounds read low",1.01
same,normalized growth,"S. cerevisiae deletion strains, locus YNL233W, strain BNI4, active compounds read low",1.04
same,normalized growth,"S. cerevisiae deletion strains, locus YNL250W, strain rad50, active compounds read low",0.98
same,normalized growth,"S. cerevisiae deletion strains, locus YNL271C, strain bni1, active compounds read low",0.987
same,normalized growth,"S. cerevisiae deletion strains, locus YNL298W, strain CLA4, active compounds read low",0.962
same,normalized growth,"S. cerevisiae deletion strains, locus YNL307C, strain MCK1, active compounds read low",0.988
same,normalized growth,[8],0.995
same,normalized growth,"S. cerevisiae deletion strains, locus YNR052C, strain pop2, active compounds read low",0.989
same,normalized growth,"S. cerevisiae deletion strains, locus YOL006C, strain TOP1, active compounds read low",1.04
same,normalized growth,"S. cerevisiae deletion strains, locus YOL012C, strain htz1",1.28
same,normalized growth,"S. cerevisiae deletion strains, locus YOL147C, strain pex11, active compounds read low",0.989
same,normalized growth,"S. cerevisiae deletion strains, locus YOR061W, strain CKA2, active compounds read low",0.975
same,normalized growth,"S. cerevisiae deletion strains, locus YOR136W, strain idh2, active compounds read low",0.988
same,normalized growth,"S. cerevisiae deletion strains, locus YOR144C, strain elg1, active compounds read low",0.968
same,normalized growth,"S. cerevisiae deletion strains, locus YOR184W, strain ser1, active compounds read low",0.98
same,normalized growth,"S. cerevisiae deletion strains, locus YOR316C, strain cot1, active compounds read low",0.978
same,normalized growth,[9],1.02
same,normalized growth,[10],0.999
same,normalized growth,"S. cerevisiae deletion strains, locus YPR119W, strain clb2, active compounds read low",0.987
same,normalized growth,"S. cerevisiae deletion strains, locus YPR141C, strain kar3, active compounds read low",0.963
same,normalized growth,"S. cerevisiae deletion strains, locus YPR163C, strain tif3, active compounds read low",0.986
same,normalized growth,"S. cerevisiae deletion strains, locus YPR167C, strain met16, active compounds read low",0.984
same,normalized growth,"S. cerevisiae deletion strains, strain wtn01, active compounds read low",1.01
same,normalized growth,"S. cerevisiae strains, strain wild type, active compounds read low",1.01
O=C(NC(Cc1ccccc1)C(=O)CCl)OCc1ccccc1 (stereo not drawn),normalized growth,[11],1.03
same,normalized growth,[12],0.979
same,normalized growth,[13],1.02
same,normalized growth,[14],0.549 (active)
same,normalized growth,[2],0.98
same,normalized growth,[3],0.28 (active)
same,normalized growth,[4],0.913
same,normalized growth,[15],0.707 (active)
same,normalized growth,[16],0.874 (active)
same,normalized growth,[17],0.784 (active)
same,normalized growth,[8],0.999
same,normalized growth,[18],0.687 (active)
same,normalized growth,[10],0.992
Cc1ccc(S(=O)(=O)N[C@@H](Cc2ccccc2)C(=O)CCl)cc1,normalized growth,[11],0.932
same,normalized growth,[12],0.987
same,normalized growth,[1],0.998
same,normalized growth,[13],1
same,normalized growth,[14],0.904 (active)
same,normalized growth,[4],0.959
same,normalized growth,[5],0.993
same,normalized growth,[6],0.896 (active)
same,normalized growth,[7],0.955
same,normalized growth,[15],0.902 (active)
same,normalized growth,[16],0.892 (active)
same,normalized growth,[17],0.954
same,normalized growth,[8],1.01
same,normalized growth,[18],0.957
same,normalized growth,[9],0.983
